Screen size: about 39,000 compounds; about 3,300 (8.5%) were called active. This is one part of a sample in which actives are shown more often than they occur.
Each molecule was assayed on HepG2 (assay: cytotoxicity call (relative viability < 0.9)). Details: 10 µM.

Row | SMILES | cytotoxicity call
1 | C[C@@H]1CCCCO[C@H](CN(C)C(=O)Nc2cccc3ccccc23)[C@@H](C)CN([C@H](C)CO)C(=O)c2cc(NC(=O)C3CCCCC3)ccc2O1 | inactive
2 | CCCCCc1ccccn1 | inactive
3 | C[C@@H]1CN([C@H](C)CO)C(=O)c2cc(NC(=O)Cc3ccccc3)ccc2O[C@H]1CN(C)Cc1ccc(Oc2ccccc2)cc1 | active
4 | C[C@@H]1CCCCO[C@H](CN(C)CC2CCCCC2)[C@H](C)CN([C@H](C)CO)C(=O)c2cc(NC(=O)Nc3ccccc3)ccc2O1 | active
5 | C[C@@H]1CN([C@@H](C)CO)C(=O)c2cc(NS(=O)(=O)c3cn(C)cn3)ccc2O[C@@H](C)CCCCO[C@@H]1CN(C)S(=O)(=O)c1cn(C)cn1 | inactive
6 | CC(C)NC(=O)[C@@H]1c2ccccc2C(=O)N(Cc2cc(C(F)(F)F)cc(C(F)(F)F)c2)[C@H]1c1ccc(CO)cc1 | inactive
7 | CCS(=O)(=O)NCC[C@@H]1CC[C@@H](NS(=O)(=O)c2ccccc2C)[C@H](CO)O1 | inactive
8 | COc1ccccc1C#Cc1ccc2c(c1)O[C@@H](CN(C)Cc1cccnc1)[C@H](C)CN([C@@H](C)CO)S2(=O)=O | inactive
9 | C[C@H](CO)N1C[C@H](C)[C@H](CN(C)Cc2ccc(-c3ccccc3)cc2)Oc2ccc(NC(=O)Nc3ccc4c(c3)OCO4)cc2C1=O | inactive
10 | COc1ccc(S(=O)(=O)Nc2ccc3c(c2)C(=O)N([C@H](C)CO)C[C@@H](C)[C@@H](CN(C)Cc2ccc(Cl)c(Cl)c2)OCCCC[C@H](C)O3)cc1 | inactive
11 | C[C@H](CO)N1C[C@H](C)[C@@H](CN(C)Cc2ccccc2)Oc2ccc(NC(=O)Nc3ccc(C(F)(F)F)cc3)cc2CC1=O | active
12 | O=S(=O)([O-])NC1CCCCC1.[Na+] | inactive
13 | C[C@@H]1CN([C@@H](C)CO)C(=O)c2cc(NS(=O)(=O)c3ccccc3)ccc2O[C@@H]1CN(C)Cc1ccc(Cl)c(Cl)c1 | active
14 | COc1ccccc1CN1C(=O)c2ccccc2[C@](Cc2ccccc2I)(C(=O)O)[C@@H]1c1ccc(CO)cc1 | inactive
15 | Cc1cc(CCC[C@H](CC(=O)NO)C(=O)N[C@H](C(=O)N[C@H](C)c2ccccc2)C(C)(C)C)ccc1-c1ccccc1 | active
16 | C[C@H](CO)N1C[C@H](C)[C@@H](CN(C)C(=O)Nc2ccc(C(F)(F)F)cc2)Oc2c(NS(=O)(=O)c3ccc(Cl)cc3)cccc2C1=O | inactive
17 | C[C@@H]1CN([C@H](C)CO)C(=O)Cc2cc(NC(=O)CCCCCC(=O)Nc3ccccc3N)ccc2O[C@@H]1CN(C)Cc1ccccc1 | inactive
18 | C[C@@H]1CCCCO[C@H](CN(C)S(=O)(=O)c2ccccc2)[C@@H](C)CN([C@@H](C)CO)C(=O)c2cc(NS(=O)(=O)c3cn(C)cn3)ccc2O1 | inactive
19 | CC(C)NC(=O)Nc1ccc2c(c1)C(=O)N([C@@H](C)CO)C[C@@H](C)[C@H](CN(C)Cc1ccc(C(=O)O)cc1)O2 | inactive
20 | C[C@@H]1CN([C@@H](C)CO)C(=O)c2c(c3ccccc3n2C)-c2ccccc2CO[C@@H]1CN(C)C(=O)Nc1ccc(-c2ccccc2)cc1 | inactive

Row | SMILES | cytotoxicity call
21 | O=C(C[C@H]1C[C@@H]2c3cc(NC(=O)NC4CCCC4)ccc3O[C@@H]2[C@@H](CO)O1)NCc1ccc(-c2ccccc2)cc1 | active
22 | O=c1[nH]nc(N2CCOCC2)c(=O)[nH]1 | inactive
23 | O=C(/C=C/c1ccc(O)c(O)c1)O[C@H]([C@H](OC(=O)/C=C/c1ccc(O)c(O)c1)[C@H](OC(=O)/C=C/c1ccc(O)c(O)c1)C(=O)O)[C@@H](OC(=O)/C=C/c1ccc(O)c(O)c1)C(=O)O | inactive
24 | O=C([C@H]1CCCCN1)N1CCCC1 | inactive
25 | Cc1ccc(S(=O)(=O)N(C)C[C@H]2OCCCC[C@@H](C)Oc3ccc(NC(=O)Nc4ccc(C(F)(F)F)cc4)cc3C(=O)N([C@H](C)CO)C[C@@H]2C)cc1 | inactive
26 | COc1ccc([C@H]([C@@H](O)Cc2ccccc2)N(C[C@H](/C=C/c2ccccc2)NC(=O)C(Cl)(Cl)Cl)[C@@H](Cc2ccccc2)C(OC)OC)cc1 | inactive
27 | C[C@H](CO)N1C[C@H](C)[C@H](CN(C)CC2CCCCC2)Oc2c(NC(=O)c3cnccn3)cccc2C1=O | inactive
28 | Cc1ccc(S(=O)(=O)N(C)C[C@@H]2Oc3ncc(C#CCC(C)C)cc3C(=O)N([C@@H](C)CO)C[C@H]2C)cc1 | active
29 | CCCNC(=O)Nc1ccc2c(c1)OC[C@@H](C)N(Cc1ccc(-c3ccccn3)cc1)C[C@@H](C)[C@H](OC)CN(C)C2=O | inactive
30 | COc1ccc(NC(=O)Nc2ccc3c(c2)CC(=O)N([C@@H](C)CO)C[C@@H](C)[C@@H](CN(C)Cc2ccc(C(F)(F)F)cc2)O3)cc1 | active
31 | CO/N=C1\CN(c2nc3c(cc2F)c(=O)c(C(=O)O)cn3C2CC2)C[C@@H]1CN | inactive
32 | CNC[C@@H]1OCCCC[C@H](C)Oc2ccc(NC(=O)Nc3ccc(C(F)(F)F)cc3)cc2C(=O)N([C@@H](C)CO)C[C@H]1C | inactive
33 | C[C@H]1CN([C@@H](C)CO)C(=O)c2cc(NC(=O)Nc3ccc(C(F)(F)F)cc3)ccc2O[C@@H]1CN(C)C(=O)Nc1ccc2c(c1)OCO2 | active
34 | C[C@@H]1CN([C@H](C)CO)C(=O)c2cc(NS(=O)(=O)c3ccc(F)cc3)ccc2O[C@@H](C)CCCCO[C@@H]1CN(C)CC1CCCCC1 | inactive
35 | CN1CCN(C(=O)C[C@@H]2CC[C@@H]3[C@H](COC[C@H](O)CN3S(=O)(=O)c3cccc(Cl)c3)O2)CC1 | inactive
36 | C[C@@H]1CN([C@H](C)CO)C(=O)c2cc(NC(=O)Nc3cccc4ccccc34)ccc2O[C@@H]1CN(C)Cc1ccc(C(=O)O)cc1 | inactive
37 | C[C@@H]1CCCCO[C@@H](CN(C)C(=O)Nc2ccc(F)cc2)[C@H](C)CN([C@@H](C)CO)C(=O)c2cc(NC(=O)Nc3ccccc3)ccc2O1 | inactive
38 | CC(=O)NCCCC[C@@H]1NC(=O)[C@@H]2C[C@H](C(=O)NCCCCCN)[C@H](c3ccc(O)cc3)N2C1=O | inactive
39 | C[C@@H]1CCCCO[C@H](CN(C)S(C)(=O)=O)[C@@H](C)CN([C@H](C)CO)C(=O)c2cc(NS(=O)(=O)c3ccccc3)ccc2O1 | inactive
40 | COCC(=O)N1C[C@H](C)[C@H](OC)CN(C)C(=O)c2cc(NC(=O)c3ccc(OC)cc3)ccc2OC[C@H]1C | inactive

Row | SMILES | cytotoxicity call
41 | C[C@H]1CN([C@@H](C)CO)C(=O)Cc2cc(NC(=O)Nc3ccc(C(F)(F)F)cc3)ccc2O[C@H]1CN(C)C(=O)NC1CCCCC1 | inactive
42 | C=C(C)[C@H]1CC=C(C)CC1 | inactive
43 | COc1cc(O)cc(O)c1C(=O)c1ccccc1 | active
44 | C[C@@H]1CN([C@H](C)CO)C(=O)Cc2cc(NC(=O)NC3CCCCC3)ccc2O[C@@H]1CN(C)Cc1ccc(Cl)c(Cl)c1 | active
45 | C[C@H]1CN([C@@H](C)CO)C(=O)c2cc(NC(=O)CCCCCC(=O)Nc3ccccc3N)ccc2O[C@@H]1CN(C)C(=O)Nc1cccc2ccccc12 | inactive
46 | COc1ccc(S(=O)(=O)Nc2cccc3c2O[C@H](CN(C)S(=O)(=O)c2ccc(C)cc2)[C@H](C)CN([C@H](C)CO)C3=O)cc1 | inactive
47 | C[C@@H]1CN([C@H](C)CO)S(=O)(=O)c2ccc(C#C[C@@H](C)O)cc2O[C@H]1CN(C)C(=O)c1ccccc1 | inactive
48 | c1ccc2cc3nc4c(ccc5ccccc54)nc3cc2c1 | inactive
49 | O=C(O)c1cccnc1Nc1cccc(C(F)(F)F)c1 | inactive
50 | Cc1ccc(S(=O)(=O)Nc2cccc3c2O[C@H](CN(C)Cc2ccc(-c4ccccc4)cc2)[C@@H](C)CN([C@H](C)CO)C3=O)cc1 | inactive
51 | COc1ccc(S(=O)(=O)N(C)C[C@H]2Oc3ccc(NS(=O)(=O)c4ccccc4)cc3CC(=O)N([C@H](C)CO)C[C@H]2C)cc1 | inactive
52 | C[C@@H]1CN([C@@H](C)CO)C(=O)CCCn2cc(nn2)CO[C@H]1CN(C)S(=O)(=O)c1ccc(Oc2ccccc2)nc1 | inactive
53 | Cc1noc(C)c1NC(=O)Nc1ccc2c(c1)C(=O)N([C@H](C)CO)C[C@H](C)[C@H](CN(C)Cc1ccc(Cl)c(Cl)c1)OCCCC[C@@H](C)O2 | inactive
54 | C[C@H]1CCCCO[C@H](CN(C)S(=O)(=O)c2cccs2)[C@@H](C)CN([C@@H](C)CO)C(=O)c2cc(NS(=O)(=O)c3cn(C)cn3)ccc2O1 | inactive
55 | O=c1[nH][nH]c(=O)c(Cl)c1Cl | inactive
56 | CC(C)C#Cc1cnc2c(c1)C(=O)N([C@@H](C)CO)C[C@H](C)[C@H](CN(C)S(=O)(=O)c1cn(C)cn1)O2 | inactive
57 | C[C@@H]1CCCCO[C@H](CN(C)C(=O)Nc2ccc3c(c2)OCO3)[C@H](C)CN([C@@H](C)CO)C(=O)c2cc(NS(=O)(=O)c3cccs3)ccc2O1 | inactive
58 | C[C@@H]1CCCCO[C@@H](CN(C)CC2CCCCC2)[C@@H](C)CN([C@H](C)CO)C(=O)c2cc(NC(=O)Nc3ccc(C(F)(F)F)cc3)ccc2O1 | active
59 | C[C@@H]1CN([C@H](C)CO)C(=O)c2cc(NC(=O)Nc3cccc4ccccc34)ccc2O[C@@H](C)CCCCO[C@H]1CN(C)Cc1ccc2c(c1)OCO2 | active

— the antibiotic and cytotoxicity screens of Wong et al. (2023)
